This assay relates to Escherichia coli. The assay can be described thus: Antibacterial activity against Escherichia coli ATCC 25922 (CO-ADD:GN_001); MIC in CAMBH media using NBS plates, by Resazurin F(560/590). Type of assay: functional. To be noted: Concentration 20 uM, ASSAY_TEST Inhibition of Bacterial Growth, detection method Resazurin, Fluorescence (ex560/em590), MEDIA CAMHB, plate type 384well, CORNING #3640, time 18 hr.
Take `O=C(Nc1cccc(Cl)c1)Nn1cnnc1`: the Inhibition is on record as 2.61%.
The result for `CN1CCC=C(C(=O)N2c3ccccc3Sc3ccc(Cl)cc32)C1.O=C(O)CCC(=O)O` reads 17.87%.
The result for `Nc1nc(O)c2nn(-c3ccccc3)nc2n1` reads 5.48%; that for `O=[N+]([O-])c1ccc(NN=C(c2ccccc2)c2ccccc2)nc1`, 13.19%; that for `CC1(c2ccc3ccccc3c2)CCC(=O)O1` (centres undefined), 7.71%.
Take `CCCCNC(=O)Nc1ccccc1CC`: the Inhibition is given as 0.25%.
For the compound `Nc1ccc(C(=O)C(=O)c2ccc(N)cc2)cc1`, the Inhibition is -16.8%.
The result for `COC(=O)Cc1[nH]c(Cl)nc1C(N)=O` reads -2.69%; that for `CN(C)c1ccc(/C=C/C(=O)c2cc(Cl)ccc2O)cc1`, 10.48%; that for `N#CCc1cnc2ccccc2n1`, 3.75%.
The result for `Cn1c(=O)c2nc(CNc3ccc(C(=O)O)cc3)[nH]c2n(C)c1=O` reads -18.91%; that for `COc1cccc(-c2nnc(N)o2)c1`, 4.71%.
The result for `O=C(c1cccnc1)N1CCN(c2ccccc2Cl)CC1` reads 10.26%.
For the compound `Cn1cnc([N+](=O)[O-])c1Sc1nc[nH]n1`, the Inhibition was 6.64%.
The same measure for `CC(=O)Nc1nc(C)c(CCC2OCCO2)c(O)n1`: -15.79%; for `NC(=O)c1nnsc1-c1ccc(-c2snnc2C(N)=O)cc1`: 9.34%.
The same measure for `C[C@]12CC[C@H](O)CC1=CC[C@@H]1[C@@H]2CC[C@]2(C)c3n[nH]cc3C[C@@H]12`: 13.22%; for `Cc1ccccc1NC(=O)C(=O)Nc1ccccc1C`: 18.63%.
The same measure for `COc1ccn(C2CCCCO2)c(=O)n1` (centres undefined): 3.33%.

For the origin of these results see ChEMBL document CHEMBL4296182, “CO-ADD screening of NIH NCI Diversity Set V”.
